A selection: hits, their analogues and other compounds. The true share with any hit is near 2%.
ClpP mod: qHTS Assay for Activators of ClpP; ATP-dependent Clp protease proteolytic subunit (Bacillus subtilis (strain 168)), P80244; purified B. subtilis ClpP, FRET peptide cleavage, 20 min; Potency, µM (doses to about 57.5 µM), inactives show at the top dose activity change, negative = active; 1.9% of 340,000 active; active = well fitted falling curve with a large enough effect; inconclusive = small, poorly fitted or top-dose-only effect; inactive = no such curve, though single readings can be large or run the other way; note: potency is the fitted concentration of half-maximal effect; the source files actives as falling curves though it sought activators and does not explain the sign; nearly all actives have a fitted effect of over 65% in size
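Purified B. subtilis ClpP, 10 microg/mL final in Tris/HCl pH8 with KCl, BSA, glycerol and Tween-20, cleaved an Abz/nitrotyrosine-quenched decapeptide. Fluorescence (ex 320, em 430) was read at 0 and 20 min at room temperature. Delta was normalized to 5.8 microM ADEP and DMSO/no-enzyme controls.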
PKM2 act: PKM2 (human) enzyme activation; P14618; purified PKM2, Kinase-Glo ATP luminescence, activation; response scale: 0% is enzyme alone, no compound; Potency, µM (top dose mostly 57.5 µM), inactives show top-dose activation, actives largely listed as activators; 0.34% of 260,000 active; AID 1631; note: potency is the fitted concentration of half-maximal effect; % is set by controls: 0 for no effect and ±100 for the full control effect; nearly all actives have a fitted effect of over 55% in size
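Purified hPK-M2 (>95% pure) converted ADP (0.1 mM final) to ATP with 0.5 mM PEP in 50 mM imidazole pH7.2, KCl, MgCl2, Tween 20, BSA; 1 h at room temperature. ATP detected by Kinase-Glo luminescence.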
NPSR antagonist: neuropeptide S receptor (human) antagonism, cAMP. Q6W5P4. CHO-NPSR cells, cAMP TR-FRET, antagonist mode. Potency, µM (top dose mostly 38.3 µM), for the others: top-dose activity change, negative = inhibition, actives largely listed as inhibitors. 1% of 220,000 active. AID 1461; note: potency is the fitted concentration of half-maximal effect; % is set by controls: 0 for no effect and ±100 for the full control effect; nearly all actives have a fitted effect of over 50% in size
Target sequence (Q6W5P4 whole entry, looked up): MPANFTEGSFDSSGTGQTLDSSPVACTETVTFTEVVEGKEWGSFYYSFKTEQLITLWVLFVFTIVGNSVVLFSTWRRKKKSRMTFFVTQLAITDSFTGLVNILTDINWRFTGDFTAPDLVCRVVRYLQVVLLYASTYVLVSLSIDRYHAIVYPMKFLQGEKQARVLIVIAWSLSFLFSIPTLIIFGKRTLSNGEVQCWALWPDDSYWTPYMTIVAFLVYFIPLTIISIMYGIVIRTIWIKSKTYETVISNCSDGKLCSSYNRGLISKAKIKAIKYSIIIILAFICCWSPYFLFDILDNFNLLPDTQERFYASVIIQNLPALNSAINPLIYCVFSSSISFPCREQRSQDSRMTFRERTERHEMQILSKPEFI
IL2 activator: IL-2 activation; IL-2 activation reporter assay, cell-based qHTS; stimulated with anti-CD3/CD4/CD28 beads; in transgenic mouse T cells; activation, % (series mostly up to about 46 µM); 0.065% of 360,000 active; in the data active = activation above about 50%; inconclusive = mostly about 30% to 49%; note: 0% is about no effect
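Quantitative HTS in unstimulated transgenic mouse T cells, with memory T cells as non-tolerant control and PMA/ionomycin as tolerance-bypass control. Compound pretreatment lasted 60 minutes before 18 h bead stimulation; EGFP/DsRed fluorescence read.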
Starred values were filed as active, the others as inactive; [ ] = another dose, or the depositor's remark. Unless noted, calls come from the whole dose curve; as a rule, active = well fitted curve in the direction sought with a large enough effect; inconclusive = small, poorly fitted or top-dose-only effect, or another doubt; inactive = no such curve, though single readings can be large; an effect the other way counts as inactive or inconclusive.

Screening CC(CNC(=O)C1CCCCC1C(=O)O)c1ccccc1 (stereo unspecified) returned ClpP mod 0.4%, PKM2 act -5.9%, NPSR antagonist 0.2%[46.1 µM] and IL2 activator -0.3.
For Cc1ccccc1NC(=O)c1sc2nc(-c3cc4ccccc4oc3=O)[nH]c(=O)c2c1C the results were ClpP mod 0.5%.
N#Cc1c(C(F)(F)F)cc(-c2cccs2)nc1SCc1cccnc1 was read as ClpP mod 8.91µM*, PKM2 act -3.3%, NPSR antagonist inconclusive and IL2 activator -1.9.
Screening CC(C)CN1CC(C)C(=O)NC1=S (stereo unspecified) returned ClpP mod 28.2µM* and IL2 activator -3.7.
Cc1cc(C)c(C#N)c(SCCS(=O)(=O)Cc2ccc(Cl)cc2)n1 was read as ClpP mod 0.6%, PKM2 act 1.2%, NPSR antagonist inconclusive and IL2 activator 0.1.
O=C(NCCc1ccccc1)c1ccc(CS(=O)(=O)Cc2ccc(F)cc2)o1 was read as ClpP mod -0.5% and IL2 activator -1.9.
For CCC(=O)Nc1nc(-c2ccc3c(c2)OCCO3)cs1 the results were ClpP mod 2.7%, PKM2 act -2.4%, NPSR antagonist -15.2%[46.1 µM] and IL2 activator -2.2.
For COc1ccccc1C(C[N+](=O)[O-])c1c(N)n(C)c(=O)n(C)c1=O (stereo unspecified) the results were ClpP mod 0.9%, PKM2 act 9.1%, NPSR antagonist 10µM* and IL2 activator -0.8.
For CC(C)CN(C(=O)COC(=O)c1cccnc1Cl)c1c(N)n(Cc2ccccc2)c(=O)[nH]c1=O the results were ClpP mod 28.2µM* and IL2 activator 0.6.
For CCCCN(Cc1cc2cc(OC)ccc2[nH]c1=O)C(=O)COc1ccccc1 the results were ClpP mod -7.7% and IL2 activator -3.1.
O=C1NC2(CCCC2)C(=O)N1CCS(=O)(=O)Oc1ccccc1 was read as PKM2 act -0.4%, NPSR antagonist 11.4% and IL2 activator 0.5.
OCC1OC(n2nnc3ccccc32)C(O)C(O)C1O (stereo unspecified) was read as ClpP mod -2.8%, PKM2 act 1.4%, NPSR antagonist -0.4%[46.1 µM] and IL2 activator -1.5.
C/C(=N\NC(=O)c1c(Cl)c(C)nn1C)c1ccc(NC(=O)C2CCC2)cc1 was read as ClpP mod 71.2%, PKM2 act inconclusive and IL2 activator 2.4.
For O=[N+]([O-])c1ccc(N=Nc2c(Cl)cc(O)cc2Cl)cc1 the results were ClpP mod -1.5%, PKM2 act -25.1%, NPSR antagonist 7.94µM* and IL2 activator -2.5.
CCc1sc(-c2cc3cccc(OC)c3oc2=O)nc1-c1ccccc1 was read as ClpP mod 14.1µM*.
For COc1ccc2cc3cc(C(=O)NCC4COc5ccccc5O4)oc3nc2c1 (stereo unspecified) the results were ClpP mod 35.5µM*, PKM2 act -0.4%, NPSR antagonist -8.4%[46.1 µM] and IL2 activator -1.5.
For Cc1ccc(S(=O)(=O)N(C)c2ccc(C(=O)NCC3CCCO3)cc2)cc1 (stereo unspecified) the results were ClpP mod -3.6%, PKM2 act -1.6%, NPSR antagonist -10.9%[46.1 µM] and IL2 activator -0.2.
`O=C(NC(=S)Nc1ccccc1O)c1ccc(Cl)cc1Cl` gave PKM2 act 2.9%, NPSR antagonist -20.5% and IL2 activator 0.3.
`O=C(CSCc1ccccc1Cl)Nc1c[nH]c(=O)[nH]c1=O` gave ClpP mod 28.2µM*, PKM2 act 1.5%, NPSR antagonist 19.2% and IL2 activator -0.4.
`CC(C)CC(C(=O)OCC(=O)c1c(N)n(C)c(=O)n(C)c1=O)N1C(=O)c2ccccc2C1=O` (stereo unspecified) gave ClpP mod -0.3%, PKM2 act -2.8%, NPSR antagonist 4.9% and IL2 activator -1.2.
Screening COc1ccccc1C(c1c(N)n(C)c(=O)n(C)c1=O)C(C)[N+](=O)[O-] (stereo unspecified) returned PKM2 act -2.1%, NPSR antagonist 4.4% and IL2 activator 0.4.
Screening CCCSc1ncnc2c1c(-c1ccccc1)cn2-c1ccccc1OC returned ClpP mod -6.2%.
Cc1ccc(NC(=O)CN(C)C(=O)COc2ccccc2-c2ccccc2)cc1 was read as IL2 activator 0.1.
Screening Cc1ccc(S(=O)(=O)Nc2ccc(Nc3nccn4c(-c5cccc(OC(F)(F)F)c5)cnc34)cc2)cc1 returned ClpP mod 31.6µM* and IL2 activator -0.6.
